Source: PubChem BioAssay (National Center for Advancing Translational Sciences (NCATS))
The list is not random: actives were taken first. Their share in the collection is about 7.3%.
NPC1 prom act: NPC1 promoter activation | Huh7 NPC1 promoter luciferase reporter, 24 h | Potency, µM (titrated, usually from 9.22 µM), inactives show top-dose activation, hits mostly activators | actives 2.4% (n = 320,000) | AID 485313; also: % of control where 0% means no effect; nearly all actives have a fitted effect of over 60% in size
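Huh7 cells stably carrying NPC1 promoter–luciferase, plated in Opti-MEM with 10% FBS for 2 h, were exposed to compound in DMSO for 24 h at 37 °C; luciferase reagent was added for 10 min and luminescence read.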
Rab9 promoter act: Rab9 promoter activation; Huh7 Rab9 promoter-luciferase reporter, luminescence, 24 h; Potency, µM (highest dose often 9.22 µM), without a hit: top-dose activation, negative = inhibition, most hits filed as activators; actives 2.8% (n = 320,000); AID 485297; also: % of control where 0% means no effect; nearly all actives have a fitted effect of over 60% in size
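Huh7 reporter line, Rab9 promoter upstream of luciferase. Compound exposure 24 h at 37 °C in reduced-serum medium with 10% FBS. Read-out: luminescence.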
FLuc counter: firefly luciferase modulation, counter-screen for miR-21 project. purified FLuc, Km substrates, luminescence inhibition. Potency, µM (highest dose often 57.5 µM), for inactives: at the top dose activity change, negative = inhibition, most hits filed as inhibitors. actives 6.9% (n = 360,000). AID 588342;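 also: plate controls were vehicle for no effect and reference inhibitor for full effect; nearly all actives have a fitted effect of over 55% in size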
Target sequence (P08659 whole entry, looked up): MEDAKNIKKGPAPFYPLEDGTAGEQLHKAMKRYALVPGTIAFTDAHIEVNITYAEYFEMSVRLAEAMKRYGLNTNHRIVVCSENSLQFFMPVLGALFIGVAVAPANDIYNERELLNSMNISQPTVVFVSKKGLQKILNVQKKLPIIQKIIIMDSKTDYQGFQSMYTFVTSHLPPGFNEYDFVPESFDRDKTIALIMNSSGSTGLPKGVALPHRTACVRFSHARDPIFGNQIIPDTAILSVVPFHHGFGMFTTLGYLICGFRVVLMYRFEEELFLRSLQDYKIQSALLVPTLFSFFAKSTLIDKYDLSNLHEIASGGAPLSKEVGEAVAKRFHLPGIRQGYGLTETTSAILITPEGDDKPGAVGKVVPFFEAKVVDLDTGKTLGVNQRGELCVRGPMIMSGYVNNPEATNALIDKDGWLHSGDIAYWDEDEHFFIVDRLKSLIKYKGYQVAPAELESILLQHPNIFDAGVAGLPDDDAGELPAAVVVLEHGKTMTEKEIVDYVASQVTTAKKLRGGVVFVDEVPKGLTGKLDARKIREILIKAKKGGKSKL
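Biochemical qHTS of compounds, final roughly 60 µM downward over six points, against 10 nM purified firefly luciferase using Km concentrations of substrates (10 uM D-luciferin, 10 uM ATP) in Tris acetate pH 7.5 buffer; luminescence output.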
Luc counter: blocks Kinase-Glo luciferase, a counter-screen artifact | Kinase-Glo luciferase, ATP luminescence, 8 min | Potency, µM (doses to about 38.3 µM), for the others: at the top dose activity change, negative = inhibition, hits mostly inhibitors | actives 0.28% (n = 200,000) | AID 1379; also: % is scaled to controls: 0 for no effect and ±100 for the full control effect; nearly all actives have a fitted effect of over 60% in size
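Inhibition of Kinase-Glo luciferase light generation was assessed at 10 uM ATP in pH 7.2 imidazole buffer, with luminescence measured after eight minutes at ambient temperature.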
SMN2 splice enh: SMN2 splice variant enhancement | actives 2.8% (n = 210,000) | AID 1458 | Potency, µM (doses to about 46.1 µM), for inactives: top-dose activity change, positive = activation, actives largely listed as activators | HEK293 SMN2-luciferase splicing reporter, luminescence, 30-36 h; also: % of control where 0% means no effect; nearly all actives have a fitted effect of over 55% in size
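qHTS luciferase splicing reporter: luminescence rises when SMN2 exon 7 is included in transfected HEK293 cells. Compound exposure lasted 30-36 h at 37C, with 4.5 mM final sodium butyrate as control, followed by a ONE-Glo read.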
Numbers without * were called inactive; ? = inconclusive; . = no result shown; [ ] = dose if it differs, or a comment. Calls follow the shape of the dose curve; as a rule, active = well fitted curve in the direction sought with a large enough effect; inconclusive = small, poorly fitted or top-dose-only effect, or another doubt; inactive = no such curve, though single readings can be large; an effect the other way counts as inactive or inconclusive. Potency is read from the fitted curve at half-maximal effect.

SMILES	NPC1 prom act	Rab9 promoter act	FLuc counter	Luc counter	SMN2 splice enh
CCc1ccc(OCC(=O)O/N=C(\N)c2cccnc2)cc1	3%	17%	?	.	.
COc1ccc(/C=C/C(=O)Nc2nc3n(n2)C(c2ccc(F)cc2)C=C(c2ccccc2)N3)cc1 (stereo not given)	.	.	-10%	.	.
CCC(C)NC(=O)c1ccc2c(Cl)c3c(nc2c1)CCC3 (stereo not given)	2.8µM*	2.5µM*	4.8µM*	.	.
Cc1cccc(C)c1-n1c(C)cc(/C=C2\NC(=O)NC2=O)c1C	-1%	-8%	?	-2%	12%
COc1ccccc1C(=O)NCCCNc1ccc([N+](=O)[O-])cc1	1%	-7%	-3%	3%	-5%
Cn1c(SCc2ccccc2Cl)nc2ccccc21	2.5µM*	?	6µM*	-26%	111%
Cc1nn(-c2ccccc2)c(N)c1-c1ccccc1	?	3.2µM*	13µM*	-5%	13µM*
Cc1ccc(NC(=O)CCC(=O)c2cccs2)c(Br)c1	?	3.5µM*	?	.	.
CCOc1ccc2nc(SCC(=O)c3cccs3)sc2c1	2.5µM*	2.8µM*	2.7µM*	-1%	?
O=c1nc(Nc2ccc(OCc3ccccc3)cc2)sc2ncccc12	-2%	13%	-2%	-2%	3.5µM*
Cc1ccc(-c2nc3ccccc3nc2Cl)cc1	-2%	-2%	?	4%	15%
CCCCSC(=O)Nc1ccccc1	-1%	7%	17µM*	7%	7%
COc1cc(Cn2c(=O)sc3ccccc32)ccc1OCCC(C)C	.	.	-7%	.	-19%
Clc1ccc(-c2nnc(-c3ccccc3)c(-c3ccccc3)n2)cc1	-1%	-2%	0%	.	.
CC(=O)Nc1nc2ccc(Br)cc2s1	3.2µM*	2.8µM*	17µM*	-4%	8%
Cc1ccccc1OCC(=O)Nc1ccc2c(c1)Cc1ccccc1-2	2%	-3%	?	.	.
CCOC(=O)c1c(C)[nH]c(N=Nc2ccc(OC)cc2)c1C	3.5µM*	?	7.6µM*	.	.
Cc1cc(C(=O)CN2CCCC(C)C2)c(C)n1-c1ccc(F)cc1 (stereo not given)	?	2.5µM*	15µM*	1%	18µM*
Cc1cccc(Oc2ccc(NC(=O)CCC(=O)OCC(=O)c3ccc(Br)cc3)cc2)c1C	.	.	-10%	.	-4%
Cc1nc(C(C)NC(=O)c2cc(COc3ccc(C)c(C)c3)on2)c(C)s1 (stereo not given)	2.8µM*	3.2µM*	9.5µM*	.	.
CC(=O)Nc1ccc(/C=N/N2C(C)CCCC2C)cc1 (stereo not given)	11%	16%	1%	5%	-29%
CN(C)CC(C)(C)CNC(=O)c1ccc(-n2c(=O)c(=O)[nH]c3ccccc32)cc1	.	.	.	0%	.
Nc1n[nH]c(=S)n1/N=C1/C(=O)Nc2ccccc21	0%	-2%	15µM*	-1%	6%
NC(=O)C1CC(=O)N(c2ccc(OCc3ccc(Cl)cc3)cc2)C1 (stereo not given)	2.8µM*	2.8µM*	8.5µM*	-4%	.
CCS(=O)(=O)N1CCN(c2cnn(-c3ccccc3)c(=O)c2Cl)CC1	11%	-8%	-1%	-7%	11%
SMILES	NPC1 prom act	Rab9 promoter act	FLuc counter	Luc counter	SMN2 splice enh
O=C(Nc1cccc(NC(=O)c2cccnc2)c1)c1cccnc1	3%	2%	-9%	-2%	-16%
O=C(CCn1nc(-c2ccc(Cl)cc2)c2ccccc2c1=O)Nc1ccc(OC(F)(F)F)cc1	.	.	-6%	.	0%
Cc1ccc(-c2nc(C3CCN(S(=O)(=O)c4ccc(C(C)(C)C)cc4)CC3)no2)cc1	0%	-9%	-6%	2%	-5%
CCOC(=O)c1cnc2c([N+](=O)[O-])cnn2c1C	8%	-1%	-4%	-3%	10%
O=C(CNC(=O)c1ccc2c(c1)OCO2)Nc1ncccc1O	29%	?	?	.	.
CCOC(=O)Cn1cc(/C=N/NC(=O)c2cc3ccccc3o2)c2ccccc21	4%	-3%	13µM*	.	.
COc1ccc(C(=O)Nc2cc3c4c(c2)CC(=O)N4CCC3)cc1	8%	22%	21µM*	.	.
Cc1ccc(SCc2nc(-c3ccncc3)no2)cc1	0%	3%	4%[2.3 µM]	0%	-14%
Cc1ccccc1C(=O)Nc1nnc(-c2ccc(F)cc2)o1	6%	-6%	-13%	0%	-25%
COc1ccc(CNC(=O)COC(=O)c2cccs2)cc1	0%	-6%	24µM*	.	.
Cc1cc(NS(=O)(=O)c2ccc(NC(=O)/C=C/c3ccccc3Cl)cc2)no1	-5%	2%	8.5µM*	.	.
Cc1ccc2c(c1)c(=O)c(C(=O)c1ccccc1)cn2Cc1ccccc1F	.	.	-8%	.	-2%
O=C(O)c1cc(N/N=C/c2ccc(OCc3ccccc3)cc2)ccc1Cl	2.5µM*	0.56µM*	6.7µM*	1%	11µM*
O=C(Nc1ccc(S(=O)(=O)N2CCCCCC2)cc1)c1cc(=O)c2ccccc2o1	.	.	3%	.	14%
O=C(Nc1cccc2cccnc12)c1ccc(-c2cccc(Cl)c2)o1	.	.	-12%	.	-3%
COC(=O)C1=C(C(=O)OC)[C@@H]2Nc3ccccc3[C@@]23C[C@@H](C(=O)OC)N(S(=O)(=O)c2ccc(C#N)cc2)C3=N1	.	.	.	-9%[7.66 µM]	-2%[9.22 µM]
CC(C)(C)NC(=O)c1cccc(NC(=O)c2ccc3c(c2)C(=O)N(C(C)(C)C)C3=O)c1	0%	-4%	11µM*	.	.
CCC(=O)Nc1ccc(C(=O)Nc2cccnc2)cc1	11%	-1%	?	-1%	?
COc1cccc(/C=N/NC(=O)c2cccc3ccccc23)c1	10%	-2%	-11%	.	.
Cc1cccc(Nc2n[nH]c(C)c2[N+](=O)[O-])c1	2.5µM*	3.2µM*	15µM*	-24%	?
O=C1SC(c2ccccc2)=C/C1=C\N1CCCCC1	18%	20%	19µM*	0%	-8%
O=C(OCC(=O)c1ccc(Cl)cc1Cl)c1cnccn1	-1%	-2%	12µM*	.	.
O=C(CSc1nnc2scc(-c3ccc(Cl)cc3)n12)Nc1ccc(F)cc1	.	.	0%	.	-13%
O=C(Nc1ccc(Br)cc1)c1cnccn1	?	3.5µM*	?	-9%	22%
COc1cccc(CNC(=O)C(NS(=O)(=O)c2cccs2)C(C)C)c1 (stereo not given)	.	.	-1%	.	-3%
SMILES	NPC1 prom act	Rab9 promoter act	FLuc counter	Luc counter	SMN2 splice enh
COc1ccc(Cl)cc1C(=O)Nc1ccc2c(c1)OCCO2	?	26%	1.9µM*	.	.
Cc1ccccc1COC(=O)c1ccc(-c2nnn(Cc3ccccc3F)n2)cc1	.	.	1%	.	11%
Cc1ccc(N=Nc2ccc(O)cc2)c(Br)c1	?	3.2µM*	3.4µM*	.	.
Cc1cccc(NC(=O)CSc2nnc(NC(=O)C3CC3)s2)c1C	-1%	16%	0%	.	.
O=C(COC(=O)COc1ccccc1F)Nc1ccc2c(c1)OCO2	-2%	-3%	0%	.	.
C=CCNc1ncnc2c1[nH]c1ccc(Cl)cc12	5%	30%	12µM*	-3%	-80%
COC(=O)NC(c1ccccc1)C1(C(=O)OC)C(=O)Cc2ccccc21 (stereo not given)	.	.	.	1%	17%
COc1ccccc1C(=O)Nc1ccc2c(c1)nc(CCNC(=O)c1ccccc1)n2C	-19%	2%	15µM*	.	.
